Columns and labels:
Test in all cases: DAPPL (digital affinity profiling via proximity ligation, sequencing); 10 mM Tris-HCl pH 7.5, 50 mM NaCl, 1 mM DTT, 4% glycerol, room temperature, 30 min; GST-TFs on glutathione beads, 16-mer random dsDNA library, 0.1% formaldehyde crosslink after washing; high values mean tight binding
Conditions in all cases: protein: recombinant; tags: N-terminal GST; dsDNA, one strand shown
FLI1 = molecular target: T1, FLI1 (Homo sapiens, UniProt Q01543 1-452)
T1 sequence: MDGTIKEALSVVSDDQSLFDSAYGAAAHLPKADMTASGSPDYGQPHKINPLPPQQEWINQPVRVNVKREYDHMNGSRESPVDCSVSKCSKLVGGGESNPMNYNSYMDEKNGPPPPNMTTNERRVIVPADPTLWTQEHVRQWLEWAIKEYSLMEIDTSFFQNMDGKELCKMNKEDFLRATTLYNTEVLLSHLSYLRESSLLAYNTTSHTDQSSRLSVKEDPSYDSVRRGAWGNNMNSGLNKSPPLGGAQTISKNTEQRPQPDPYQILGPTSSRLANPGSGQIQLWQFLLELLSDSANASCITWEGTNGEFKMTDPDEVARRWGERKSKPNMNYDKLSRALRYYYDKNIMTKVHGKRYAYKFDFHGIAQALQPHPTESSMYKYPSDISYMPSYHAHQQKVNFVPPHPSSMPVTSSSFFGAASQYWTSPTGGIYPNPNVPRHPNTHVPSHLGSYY
Outline: (§1)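 Beads coated with glutathione captured GST-fused human transcription factors that had been expressed in yeast, and the factors were then given DNA barcodes and pooled with a tag-only sample. The pools were incubated with 200 nmole of a random double-stranded 16-mer DNA library in Tris/NaCl/DTT/glycerol buffer for 30 min at room temperature, washed, crosslinked with 0.1% formaldehyde and proximity-ligated with BsaI/T4 ligase at 37 °C for 1 h. PCR amplification and Illumina NextSeq500 sequencing came last. Binding signal is each hexamer's read frequency for a factor divided by its frequency for the tag-only sample.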

ELK1 = molecular target: T2, ELK1 (Homo sapiens, UniProt P19419 1-428)
T2 sequence: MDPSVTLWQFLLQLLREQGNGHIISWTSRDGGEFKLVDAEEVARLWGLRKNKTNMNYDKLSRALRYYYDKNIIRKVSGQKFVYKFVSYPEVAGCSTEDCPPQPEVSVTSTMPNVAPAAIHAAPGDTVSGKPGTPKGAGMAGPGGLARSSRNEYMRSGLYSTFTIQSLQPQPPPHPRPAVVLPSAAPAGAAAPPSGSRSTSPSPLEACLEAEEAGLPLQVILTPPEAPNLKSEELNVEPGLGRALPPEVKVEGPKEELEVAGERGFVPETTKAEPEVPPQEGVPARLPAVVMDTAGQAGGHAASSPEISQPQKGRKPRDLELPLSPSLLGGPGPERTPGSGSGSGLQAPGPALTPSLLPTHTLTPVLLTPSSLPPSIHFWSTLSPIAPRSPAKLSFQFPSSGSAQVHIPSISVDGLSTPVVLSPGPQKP
Outline: as §1

GABPA = molecular target: T3, GABPA (Homo sapiens, UniProt Q06546 1-454)
T3 sequence: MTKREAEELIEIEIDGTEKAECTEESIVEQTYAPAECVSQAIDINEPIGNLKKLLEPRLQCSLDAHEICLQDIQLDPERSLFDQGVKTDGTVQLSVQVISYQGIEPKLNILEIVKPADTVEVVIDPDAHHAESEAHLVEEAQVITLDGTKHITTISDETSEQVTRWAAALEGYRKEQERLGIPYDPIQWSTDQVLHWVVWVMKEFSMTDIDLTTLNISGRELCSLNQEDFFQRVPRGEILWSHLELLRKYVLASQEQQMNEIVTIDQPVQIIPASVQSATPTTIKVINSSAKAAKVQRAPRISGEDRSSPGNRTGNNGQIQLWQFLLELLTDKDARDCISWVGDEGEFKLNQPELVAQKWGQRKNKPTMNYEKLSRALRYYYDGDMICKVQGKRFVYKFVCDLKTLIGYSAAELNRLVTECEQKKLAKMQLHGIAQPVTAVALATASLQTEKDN
Outline: as §1

ERG = molecular target: T4, ERG (Homo sapiens, UniProt P11308 1-479)
T4 sequence: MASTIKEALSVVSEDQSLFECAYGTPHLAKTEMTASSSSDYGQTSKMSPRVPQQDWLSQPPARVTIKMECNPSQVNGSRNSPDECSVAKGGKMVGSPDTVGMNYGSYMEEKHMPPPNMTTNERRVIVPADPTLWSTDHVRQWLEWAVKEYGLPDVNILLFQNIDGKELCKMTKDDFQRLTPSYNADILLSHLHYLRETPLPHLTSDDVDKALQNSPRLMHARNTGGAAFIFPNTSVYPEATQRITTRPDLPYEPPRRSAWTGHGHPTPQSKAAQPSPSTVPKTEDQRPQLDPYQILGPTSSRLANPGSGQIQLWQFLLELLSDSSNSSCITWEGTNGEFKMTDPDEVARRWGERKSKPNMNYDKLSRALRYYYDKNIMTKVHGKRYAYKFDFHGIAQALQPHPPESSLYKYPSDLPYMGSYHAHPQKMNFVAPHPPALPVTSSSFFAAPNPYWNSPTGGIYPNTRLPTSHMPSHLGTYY
Outline: as §1

ELF1 = ELF1 (Homo sapiens, UniProt P32519 1-619)
Sequence of ELF1 (P32519 whole entry): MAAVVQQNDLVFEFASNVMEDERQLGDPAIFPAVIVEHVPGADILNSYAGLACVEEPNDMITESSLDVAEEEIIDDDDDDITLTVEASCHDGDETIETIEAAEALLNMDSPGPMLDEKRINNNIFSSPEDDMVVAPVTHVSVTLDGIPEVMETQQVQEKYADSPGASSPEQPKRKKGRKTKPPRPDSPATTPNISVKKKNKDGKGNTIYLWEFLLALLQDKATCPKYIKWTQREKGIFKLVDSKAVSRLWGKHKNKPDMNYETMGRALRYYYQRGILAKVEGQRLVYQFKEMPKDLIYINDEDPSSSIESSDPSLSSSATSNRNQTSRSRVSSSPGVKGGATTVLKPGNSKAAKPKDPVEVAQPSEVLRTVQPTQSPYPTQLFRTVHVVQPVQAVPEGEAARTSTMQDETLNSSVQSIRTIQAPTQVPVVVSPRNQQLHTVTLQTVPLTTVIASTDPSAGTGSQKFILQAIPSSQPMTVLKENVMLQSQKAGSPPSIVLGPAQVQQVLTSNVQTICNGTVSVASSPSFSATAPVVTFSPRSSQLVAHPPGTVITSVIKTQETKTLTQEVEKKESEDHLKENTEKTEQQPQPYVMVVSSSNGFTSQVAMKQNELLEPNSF
Outline: as §1

EHF = molecular target: T5, EHF (Homo sapiens, UniProt Q9NZC4 1-300)
T5 sequence: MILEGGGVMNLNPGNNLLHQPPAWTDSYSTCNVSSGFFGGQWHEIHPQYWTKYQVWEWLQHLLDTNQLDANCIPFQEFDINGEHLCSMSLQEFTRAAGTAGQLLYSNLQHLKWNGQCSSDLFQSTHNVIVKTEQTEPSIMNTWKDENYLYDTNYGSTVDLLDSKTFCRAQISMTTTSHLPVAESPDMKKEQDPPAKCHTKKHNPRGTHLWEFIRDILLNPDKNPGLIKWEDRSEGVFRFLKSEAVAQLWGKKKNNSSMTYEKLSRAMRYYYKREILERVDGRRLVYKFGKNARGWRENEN
Outline: as §1

SPI1 = SPI1 (Homo sapiens, UniProt P17947 1-270)
Outline: as §1

SPIB = SPIB (Homo sapiens, UniProt Q01892 1-262)
Sequence of SPIB (Q01892 whole entry): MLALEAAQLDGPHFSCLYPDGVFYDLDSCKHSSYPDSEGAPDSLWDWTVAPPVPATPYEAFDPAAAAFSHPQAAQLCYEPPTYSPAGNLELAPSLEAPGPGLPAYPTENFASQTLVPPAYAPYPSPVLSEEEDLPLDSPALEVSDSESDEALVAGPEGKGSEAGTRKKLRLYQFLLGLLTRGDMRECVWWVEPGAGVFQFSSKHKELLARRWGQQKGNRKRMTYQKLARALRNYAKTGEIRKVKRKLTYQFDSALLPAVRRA
Outline: as §1

ELK3 = molecular target: T6, ELK3 (Homo sapiens, UniProt P41970 1-407)
T6 sequence: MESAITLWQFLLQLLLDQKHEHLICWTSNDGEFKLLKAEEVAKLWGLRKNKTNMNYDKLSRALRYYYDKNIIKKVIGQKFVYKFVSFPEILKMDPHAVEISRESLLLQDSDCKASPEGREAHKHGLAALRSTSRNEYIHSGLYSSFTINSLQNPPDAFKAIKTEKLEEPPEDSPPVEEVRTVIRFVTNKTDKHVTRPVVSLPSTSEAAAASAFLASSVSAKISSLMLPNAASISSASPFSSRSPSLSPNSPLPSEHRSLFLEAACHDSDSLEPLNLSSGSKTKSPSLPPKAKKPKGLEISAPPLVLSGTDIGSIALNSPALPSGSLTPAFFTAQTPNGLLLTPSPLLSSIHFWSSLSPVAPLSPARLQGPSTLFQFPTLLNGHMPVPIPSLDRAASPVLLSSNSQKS
Outline: as §1

FEV = molecular target: T7, FEV (Homo sapiens, UniProt Q99581 1-238)
T7 sequence: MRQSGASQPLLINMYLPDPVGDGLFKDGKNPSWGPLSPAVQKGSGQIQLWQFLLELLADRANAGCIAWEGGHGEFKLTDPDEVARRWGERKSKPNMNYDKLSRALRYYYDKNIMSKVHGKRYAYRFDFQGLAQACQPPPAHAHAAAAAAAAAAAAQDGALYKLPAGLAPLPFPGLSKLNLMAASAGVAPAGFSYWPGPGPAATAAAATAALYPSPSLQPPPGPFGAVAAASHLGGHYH
Outline: as §1

ETV5 = ETV5 (Homo sapiens, UniProt P41161 1-510)
Sequence of ETV5 (P41161 whole entry): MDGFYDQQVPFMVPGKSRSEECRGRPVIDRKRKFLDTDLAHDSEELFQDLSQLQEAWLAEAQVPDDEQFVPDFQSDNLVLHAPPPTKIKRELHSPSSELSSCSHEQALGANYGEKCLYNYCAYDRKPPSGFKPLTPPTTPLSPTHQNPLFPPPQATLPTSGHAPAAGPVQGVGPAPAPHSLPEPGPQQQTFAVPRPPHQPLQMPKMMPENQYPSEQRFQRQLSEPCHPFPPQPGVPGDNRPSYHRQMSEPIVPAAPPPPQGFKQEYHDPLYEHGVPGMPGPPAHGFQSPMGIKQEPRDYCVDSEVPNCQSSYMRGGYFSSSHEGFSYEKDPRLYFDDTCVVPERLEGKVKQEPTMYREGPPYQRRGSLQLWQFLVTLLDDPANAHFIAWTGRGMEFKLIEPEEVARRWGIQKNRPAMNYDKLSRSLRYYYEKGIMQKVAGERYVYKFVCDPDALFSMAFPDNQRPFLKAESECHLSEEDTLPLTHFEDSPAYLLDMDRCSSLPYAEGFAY
Outline: as §1

SPIC = molecular target: T8, SPIC (Homo sapiens, UniProt Q8N5J4 1-248)
T8 sequence: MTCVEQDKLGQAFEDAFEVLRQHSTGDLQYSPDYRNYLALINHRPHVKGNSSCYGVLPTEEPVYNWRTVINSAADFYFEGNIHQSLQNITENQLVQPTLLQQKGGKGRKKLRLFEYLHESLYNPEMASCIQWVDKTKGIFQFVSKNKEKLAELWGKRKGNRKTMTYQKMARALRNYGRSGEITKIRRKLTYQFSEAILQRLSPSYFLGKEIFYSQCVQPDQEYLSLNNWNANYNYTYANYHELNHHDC
Outline: as §1

ELF4 = ELF4 (Homo sapiens, UniProt Q99607 1-663)
Sequence of ELF4 (Q99607 whole entry): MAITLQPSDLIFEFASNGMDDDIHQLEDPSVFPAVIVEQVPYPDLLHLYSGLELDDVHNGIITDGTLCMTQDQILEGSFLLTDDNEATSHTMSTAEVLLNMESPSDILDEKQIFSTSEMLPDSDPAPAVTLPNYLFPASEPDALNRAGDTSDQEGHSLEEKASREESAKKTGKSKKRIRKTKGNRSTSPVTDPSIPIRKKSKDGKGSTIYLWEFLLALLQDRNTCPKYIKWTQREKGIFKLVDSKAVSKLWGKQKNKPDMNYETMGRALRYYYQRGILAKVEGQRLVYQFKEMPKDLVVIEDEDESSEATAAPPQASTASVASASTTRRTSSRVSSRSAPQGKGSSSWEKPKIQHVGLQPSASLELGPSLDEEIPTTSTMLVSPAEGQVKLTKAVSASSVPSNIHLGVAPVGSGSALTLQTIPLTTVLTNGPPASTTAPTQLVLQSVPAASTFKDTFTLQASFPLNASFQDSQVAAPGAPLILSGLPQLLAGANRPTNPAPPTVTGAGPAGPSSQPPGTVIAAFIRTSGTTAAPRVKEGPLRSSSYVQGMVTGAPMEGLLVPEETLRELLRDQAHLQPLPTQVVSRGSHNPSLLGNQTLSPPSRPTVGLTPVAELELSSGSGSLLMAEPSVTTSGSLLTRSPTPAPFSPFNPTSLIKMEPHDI
Outline: as §1

ELK4 = molecular target: T9, ELK4 (Homo sapiens, UniProt P28324-2 1-405)
T9 sequence: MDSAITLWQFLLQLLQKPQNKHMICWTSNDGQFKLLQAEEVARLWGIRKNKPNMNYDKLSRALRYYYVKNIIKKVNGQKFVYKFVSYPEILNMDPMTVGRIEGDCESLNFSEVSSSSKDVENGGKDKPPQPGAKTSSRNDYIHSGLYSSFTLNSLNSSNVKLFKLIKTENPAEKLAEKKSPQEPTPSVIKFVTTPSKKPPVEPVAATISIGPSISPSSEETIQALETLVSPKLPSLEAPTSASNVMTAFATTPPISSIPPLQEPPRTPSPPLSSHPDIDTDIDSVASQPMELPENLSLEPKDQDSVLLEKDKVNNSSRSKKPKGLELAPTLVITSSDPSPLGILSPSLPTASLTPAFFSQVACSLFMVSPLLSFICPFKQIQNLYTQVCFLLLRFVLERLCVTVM
Outline: as §1

ETV2 = molecular target: T10, ETV2 (Homo sapiens, UniProt O00321 1-342)
T10 sequence: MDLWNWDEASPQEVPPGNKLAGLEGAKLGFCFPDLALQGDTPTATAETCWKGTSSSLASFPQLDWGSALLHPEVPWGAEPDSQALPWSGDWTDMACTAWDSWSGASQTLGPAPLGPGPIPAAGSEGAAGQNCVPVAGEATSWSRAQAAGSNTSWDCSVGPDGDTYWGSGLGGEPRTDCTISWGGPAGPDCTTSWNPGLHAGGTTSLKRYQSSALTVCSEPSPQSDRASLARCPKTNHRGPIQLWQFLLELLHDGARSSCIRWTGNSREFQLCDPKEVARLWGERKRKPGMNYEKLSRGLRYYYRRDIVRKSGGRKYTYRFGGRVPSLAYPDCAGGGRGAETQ
Outline: as §1

ELF3 = molecular target: T11, ELF3 (Homo sapiens, UniProt P78545 1-371)
T11 sequence: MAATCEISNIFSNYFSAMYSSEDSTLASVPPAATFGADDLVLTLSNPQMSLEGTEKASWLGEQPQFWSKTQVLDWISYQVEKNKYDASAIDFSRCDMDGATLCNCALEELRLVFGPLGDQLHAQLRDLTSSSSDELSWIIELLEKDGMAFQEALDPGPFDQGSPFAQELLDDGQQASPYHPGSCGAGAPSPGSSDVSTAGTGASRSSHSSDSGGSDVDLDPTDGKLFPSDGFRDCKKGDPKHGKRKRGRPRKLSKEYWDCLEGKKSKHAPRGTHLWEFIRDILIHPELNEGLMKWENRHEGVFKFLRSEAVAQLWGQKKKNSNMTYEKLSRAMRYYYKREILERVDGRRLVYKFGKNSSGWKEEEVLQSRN
Outline: as §1

ETV1 = ETV1 (Homo sapiens, UniProt P50549 1-477)
Sequence of ETV1 (P50549 whole entry): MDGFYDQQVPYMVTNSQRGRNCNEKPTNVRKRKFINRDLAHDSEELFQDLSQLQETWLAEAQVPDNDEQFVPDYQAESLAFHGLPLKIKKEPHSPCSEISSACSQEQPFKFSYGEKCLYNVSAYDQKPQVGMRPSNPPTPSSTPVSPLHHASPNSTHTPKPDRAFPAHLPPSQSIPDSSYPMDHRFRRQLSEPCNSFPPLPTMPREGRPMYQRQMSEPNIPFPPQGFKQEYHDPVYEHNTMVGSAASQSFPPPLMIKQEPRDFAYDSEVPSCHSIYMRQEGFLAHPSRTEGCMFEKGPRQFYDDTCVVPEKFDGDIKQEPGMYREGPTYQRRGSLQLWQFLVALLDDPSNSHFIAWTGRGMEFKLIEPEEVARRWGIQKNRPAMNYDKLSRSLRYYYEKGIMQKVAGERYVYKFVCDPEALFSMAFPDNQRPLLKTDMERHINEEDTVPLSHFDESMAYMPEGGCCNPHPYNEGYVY
Outline: as §1

Sequence | binding signal (FLI1) | binding signal (ELK1) | binding signal (GABPA) | binding signal (ERG) | binding signal (ELF1) | binding signal (EHF) | binding signal (SPI1) | binding signal (SPIB) | binding signal (ELK3) | binding signal (FEV) | binding signal (ETV5) | binding signal (SPIC) | binding signal (ELF4) | binding signal (ELK4) | binding signal (ETV2) | binding signal (ELF3) | binding signal (ETV1)
GTCCCC | 1.14 fold enrichment (6-mer frequency, TF over GST control) | 1.29 fold enrichment (6-mer frequency, TF over GST control) | 1.19 fold enrichment (6-mer frequency, TF over GST control) | 1.23 fold enrichment (6-mer frequency, TF over GST control) | 1.19 fold enrichment (6-mer frequency, TF over GST control) | 1.28 fold enrichment (6-mer frequency, TF over GST control) | 1.23 fold enrichment (6-mer frequency, TF over GST control) | 1.24 fold enrichment (6-mer frequency, TF over GST control) | 1.29 fold enrichment (6-mer frequency, TF over GST control) | 1.18 fold enrichment (6-mer frequency, TF over GST control) | 1.27 fold enrichment (6-mer frequency, TF over GST control) | 1.26 fold enrichment (6-mer frequency, TF over GST control) | 1.2 fold enrichment (6-mer frequency, TF over GST control) | 1.26 fold enrichment (6-mer frequency, TF over GST control) | 1.22 fold enrichment (6-mer frequency, TF over GST control) | 1.38 fold enrichment (6-mer frequency, TF over GST control) | 1.29 fold enrichment (6-mer frequency, TF over GST control)
CCGTCA | 1.24 fold enrichment (6-mer frequency, TF over GST control) | 1.3 fold enrichment (6-mer frequency, TF over GST control) | 1.19 fold enrichment (6-mer frequency, TF over GST control) | 1.31 fold enrichment (6-mer frequency, TF over GST control) | 1.28 fold enrichment (6-mer frequency, TF over GST control) | 1.16 fold enrichment (6-mer frequency, TF over GST control) | 1.18 fold enrichment (6-mer frequency, TF over GST control) | 1.2 fold enrichment (6-mer frequency, TF over GST control) | 1.15 fold enrichment (6-mer frequency, TF over GST control) | 1.19 fold enrichment (6-mer frequency, TF over GST control) | 1.23 fold enrichment (6-mer frequency, TF over GST control) | 1.13 fold enrichment (6-mer frequency, TF over GST control) | 1.26 fold enrichment (6-mer frequency, TF over GST control) | 1.31 fold enrichment (6-mer frequency, TF over GST control) | 1.24 fold enrichment (6-mer frequency, TF over GST control) | 1.35 fold enrichment (6-mer frequency, TF over GST control) | 1.22 fold enrichment (6-mer frequency, TF over GST control)
ATATGT | 1.09 fold enrichment (6-mer frequency, TF over GST control) | 1.08 fold enrichment (6-mer frequency, TF over GST control) | 1.16 fold enrichment (6-mer frequency, TF over GST control) | 1.1 fold enrichment (6-mer frequency, TF over GST control) | 1.2 fold enrichment (6-mer frequency, TF over GST control) | 1.13 fold enrichment (6-mer frequency, TF over GST control) | 1.09 fold enrichment (6-mer frequency, TF over GST control) | 1.18 fold enrichment (6-mer frequency, TF over GST control) | 1.14 fold enrichment (6-mer frequency, TF over GST control) | 1.11 fold enrichment (6-mer frequency, TF over GST control) | 1.1 fold enrichment (6-mer frequency, TF over GST control) | 1.18 fold enrichment (6-mer frequency, TF over GST control) | 1.14 fold enrichment (6-mer frequency, TF over GST control) | 1.21 fold enrichment (6-mer frequency, TF over GST control) | 1.04 fold enrichment (6-mer frequency, TF over GST control) | 1.14 fold enrichment (6-mer frequency, TF over GST control) | 1.12 fold enrichment (6-mer frequency, TF over GST control)

From publication PMC7862700, “An all-to-all approach to the identification of sequence-specific readers for epigenetic DNA modifications on cytosine”
